Measurements from PubChem BioAssay (NCATS).
Results filed as inconclusive are left out. Calls of active or inactive are those of the source. Calls come from the whole dose curve; as a rule, active = well fitted curve in the direction sought with a large enough effect; inconclusive = small, poorly fitted or top-dose-only effect, or another doubt; inactive = no such curve, though single readings can be large; an effect the other way counts as inactive or inconclusive.

Key:
[1] = tested on: MKL-1; test: qHTS assay to identify novel small-molecules to repurpose for Merkel cell carcinoma treatment (AID 1296009); conditions: MCC and control cell lines, CellTiter-Glo viability, 72 h; series mostly up to 46 µM; note: nearly all actives have a fitted effect of over 60% in size
Procedure, shortened: (§1)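 CellTiter-Glo luminescence after 72 hr compound exposure at 37 degree celsius gave cell viability. Libraries NPC and MIPE were run as 8- and 11-point dose responses; RLUs normalized to DMSO (negative) and no-cell (cytotoxicity) controls.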

[2] = tested on: MKL-2; test: as above; conditions: MCC and control cell lines, CellTiter-Glo viability, 72 h; series mostly up to 46 µM
Procedure, shortened: as §1

[3] = tested on: NIH3T3; test: as above; conditions: MCC and control cell lines, CellTiter-Glo viability, 72 h; at 44.8 µM (top of the series) unless noted
Procedure, shortened: as §1

[4] = tested on: UISO; test: as above; conditions: MCC and control cell lines, CellTiter-Glo viability, 72 h; series mostly up to 46 µM
Procedure, shortened: as §1

[5] = tested on: WaGa; test: as above; conditions: MCC and control cell lines, CellTiter-Glo viability, 72 h; series mostly up to 46 µM
Procedure, shortened: as §1

[6] = tested on: C33A; test: Primary qHTS to identify gynecologic anti-cancer compounds using libraries of approved drugs and bioactive compounds (AID 1345084); conditions: Gynecologic cancer cell panel viability, ATPlite luminescence, 48 h; series mostly up to 57.5 µM; note: nearly all actives have a fitted effect of over 55% in size
Procedure, shortened: (§2)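 Cytotoxicity screen measuring ATP content by luciferase luminescence. Each compound is applied at five concentrations for 48 h at 37 C with 5% CO2.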

[7] = tested on: CAOV3; test: as above; conditions: Gynecologic cancer cell panel viability, ATPlite luminescence, 48 h; series mostly up to 57.5 µM
Procedure, shortened: as §2

[8] = tested on: CASKI; test: as above; conditions: Gynecologic cancer cell panel viability, ATPlite luminescence, 48 h; series mostly up to 57.5 µM
Procedure, shortened: as §2

[9] = tested on: Es-2; test: as above; conditions: Gynecologic cancer cell panel viability, ATPlite luminescence, 48 h; series mostly up to 57.5 µM
Procedure, shortened: as §2

[10] = tested on: HeLa; test: as above; conditions: Gynecologic cancer cell panel viability, ATPlite luminescence, 48 h; series mostly up to 57.5 µM
Procedure, shortened: as §2

Measured: Potency

COc1cc2c(cc1OC)C(=O)CC2
inactive: [1] | [2] | [3] | [4] | [5] | [6] | [7] | [8] | [9] | [10]

N#CC1(c2ccc(F)cc2)CCC(=O)CC1
inactive: [1] | [2] | [3] | [4] | [5] | [6] | [7] | [8] | [9] | [10]

O=C(O)/C=C(\CC(=O)O)C(=O)O
inactive: [1] | [2] | [3] | [4] | [5] | [6] | [7] | [8] | [9] | [10]

CCOC(=O)Oc1ccc(CCNC(=O)[C@H](CCSC)NC(C)=O)cc1OC(=O)OCC
inactive: [1] | [2] | [3] | [4] | [5] | [6] | [7] | [8] | [9] | [10]

Cn1cc(S(C)=O)c(=O)c2ccc(F)cc21 (stereo not drawn)
inactive: [1] | [2] | [3] | [4] | [5] | [6] | [7] | [8] | [9] | [10]

Cc1coc2ccccc2c1=O
inactive: [1] | [2] | [3] | [4] | [5] | [6] | [7] | [8] | [9] | [10]

CN(C)CCN(Cc1ccsc1)c1ccccn1
inactive: [1] | [2] | [3] | [4] | [5] | [6] | [7] | [8] | [9] | [10]

OCCCc1ccccc1
inactive: [1] | [2] | [3] | [4] | [5] | [6] | [7] | [8] | [9] | [10]

O=P(O)(O)OCC(O)CO (stereo not drawn)
inactive: [1] | [2] | [3] | [4] | [5] | [6] | [7] | [8] | [9] | [10]

CN1N=C(C(N)=O)CCC1=O
inactive: [1] | [2] | [3] | [4] | [5] | [6] | [7] | [8] | [9] | [10]

CCCCCOc1ccc(C2SC(=O)NC2=O)cc1OCC (stereo not drawn)
inactive: [1] | [2] | [3] | [4] | [5] | [6] | [7] | [8] | [9] | [10]

O=C(CO)[C@@H](O)[C@H](O)[C@@H](O)CO
inactive: [1] | [2] | [3] | [4] | [5] | [6] | [7] | [8] | [9] | [10]

CCN(CC)CC(=O)Oc1ccc(NC(C)=O)cc1
inactive: [1] | [2] | [3] | [4] | [5] | [6] | [7] | [8] | [9] | [10]

C#Cc1ccc(-c2ccccc2F)cc1
inactive: [1] | [2] | [3] | [4] | [5] | [6] | [7] | [8] | [9] | [10]

CC(C)(C)c1ccc(C(=O)CCCCl)cc1
inactive: [1] | [2] | [3] | [4] | [5] | [6] | [7] | [8] | [9]

COC(=O)c1cc(S(N)(=O)=O)ccc1OC
inactive: [1] | [2] | [3] | [4] | [5] | [6] | [7] | [8] | [9] | [10]

O=C(CCCl)NCc1ccccc1
inactive: [1] | [2] | [3] | [4] | [5] | [6] | [7] | [8] | [9] | [10]

CC(CCc1ccc2c(c1)OCO2)NN (stereo not drawn)
inactive: [1] | [2] | [3] | [4] | [5] | [6] | [7] | [8] | [9] | [10]

CC(=O)c1ccc(O)c(C(N)=O)c1
inactive: [1] | [2] | [3] | [4] | [5] | [6] | [7] | [8] | [9] | [10]

CN1CCN(N)CC1
inactive: [1] | [2] | [3] | [4] | [5] | [6] | [7] | [8] | [9] | [10]

CN1CCC(=C2c3ccccc3CCc3cccnc32)CC1
inactive: [1] | [2] | [3] | [4] | [5] | [6] | [7] | [8] | [9] | [10]

O=C(O)Cn1c(=O)n(Cc2ccc(Br)cc2F)c(=O)c2ccc(Cl)cc21
inactive: [1] | [2] | [3] | [4] | [5] | [6] | [7] | [8] | [9] | [10]

OC[C@]1(O)OC[C@@H](O)[C@H](O)[C@@H]1O
inactive: [1] | [2] | [3] | [4] | [5] | [6] | [7] | [8] | [9] | [10]

CCNC(=O)NCCCOc1cccc(CN2CCCCC2)c1
inactive: [1] | [2] | [3] | [4] | [5] | [6] | [7] | [8] | [9] | [10]

CC(=O)Nc1ccc(S(=O)(=O)Nc2cc(C)on2)cc1
inactive: [1] | [2] | [3] | [4] | [5] | [6] | [7] | [8] | [9] | [10]

CCCCCC1Nc2cc(C(F)(F)F)c(S(N)(=O)=O)cc2S(=O)(=O)N1 (stereo not drawn)
inactive: [1] | [2] | [3] | [4] | [5] | [6] | [7] | [8] | [9] | [10]

CC(CC(C#N)(c1ccccc1)C(C)C)N(C)C (stereo not drawn)
inactive: [1] | [2] | [3] | [4] | [5] | [6] | [7] | [8] | [9] | [10]

CN1C(CSCC(F)(F)F)Nc2cc(Cl)c(S(N)(=O)=O)cc2S1(=O)=O (stereo not drawn)
inactive: [1] | [2] | [3] | [4] | [5] | [6] | [7] | [8] | [9] | [10]

CCN(CC)CC(=O)OCC(=O)[C@@]1(O)CC[C@H]2[C@@H]3CCC4=CC(=O)CC[C@]4(C)[C@H]3[C@@H](O)C[C@@]21C
inactive: [1] | [2] | [3] | [4] | [5] | [6] | [7] | [8] | [9] | [10]

CCCCCC[C@@H](CCC)C(=O)O
inactive: [1] | [2] | [3] | [4] | [5] | [6] | [7] | [8] | [9] | [10]

O=C(O)C(=O)Nc1cccc(-c2nn[nH]n2)c1
inactive: [1] | [2] | [3] | [4] | [5] | [6] | [7] | [8] | [9] | [10]

COCCc1ccccn1
inactive: [1] | [2] | [3] | [4] | [5] | [6] | [7] | [8] | [9] | [10]

CCN1CCN(c2cc(-c3ccc(F)cc3)c3c(n2)CCCCCC3)CC1
inactive: [1] | [2] | [3] inactive [at 17.4 µM] | [4] | [5] | [6] | [7] | [8] | [9] | [10]

CCOC(=O)CN1CCCC1=O
inactive: [1] | [2] | [3] | [4] | [5] | [6] | [7] | [8] | [9] | [10]

CCn1ccc(NS(=O)(=O)c2ccc(N)cc2)nc1=O
inactive: [1] | [2] | [3] | [4] | [5] | [6] | [7] | [8] | [9] | [10]

O=c1[nH]c2ccccc2c(=O)n1CCCl
inactive: [1] | [2] | [3] | [4] | [5] | [6] | [7] | [8] | [9]

CCOc1ccccc1OCC1CNCCO1 (stereo not drawn)
inactive: [1] | [2] | [3] | [4] | [5] | [6] | [7] | [8] | [9] | [10]

CCOC(=O)c1ccc(NC(=O)CN2CCCCC2)cc1
inactive: [1] | [2] | [3] | [4] | [5] | [6] | [7] | [8] | [9] | [10]

COc1ccc(/C(C)=C/C(=O)O)c(OC)c1
inactive: [1] | [2] | [3] | [4] | [5] | [6] | [7] | [8] | [9] | [10]

COc1cc(/C=C/C(N)=O)cc(OC)c1OC
inactive: [1] | [2] | [3] | [4] | [5] | [6] | [7] | [8] | [9] | [10]

CO/N=C(\C(=O)O)c1csc(NC(=O)CCl)n1
inactive: [1] | [2] | [3] | [4] | [5] | [6] | [7] | [8] | [9] | [10]

CN(C)CCN1CCN(c2cccc(Cl)c2)C1=O
inactive: [1] | [2] | [3] | [4] | [5] | [6] | [7] | [8] | [9] | [10]

CC(=O)N(CC(O)CO)c1c(I)c(C(=O)NCCO)c(I)c(C(=O)NCC(O)CO)c1I (stereo not drawn)
inactive: [1] | [2] | [3] | [4] | [5] | [6] | [7] | [8] | [9] | [10]

N=C(N)c1ccc(OCCCOc2ccc(C(=N)N)cc2)cc1
inactive: [1] | [2] | [3] | [4] | [5] | [6] | [7] | [8] | [9] | [10]

Cc1[nH]cnc1-c1ccc(Cl)cc1
inactive: [1] | [2] | [3] | [4] | [5] | [6] | [7] | [8] | [9] | [10]
